# Experimental data taken from ChEMBL document CHEMBL3988442, “University of Dundee, Small-Polar-MMV Screening Library” (2021).
# About 1,000 (1.4%) of roughly 69,000 compounds showed an effect of 50% or more. The sample as a whole holds a higher share of strong results than the screen did.
# Tested on: Leishmania donovani
# Assay: Leishmania intramacrophage assay
# Assay type: functional, organism-based
# Design: scale not given: in the data most compounds retested in dose-response had high values
compound,measurement,setting,value
CCSCCC(=O)Nc1ncn(CC(=O)NCc2ccccc2)n1,Percent Effect,"30 µM, 30.03 µM",19.14%
O=C(c1c2c(N3CCOCC3)ncnc2n2ccccc12)N1CCCC1,Percent Effect,"30.3 µM, […]",16.59%
CN(C)CCN1CCOCC2(CCCN(C(=O)c3ccoc3)C2)C1.O=C(O)C(F)(F)F.O=C(O)C(F)(F)F (stereo not drawn),Percent Effect,"30.3 µM, […]",9.003%
Cc1cc2cc(CNC3CCN(CC4CCOC4)CC3)oc2cc1C (stereo not drawn),Percent Effect,"30.3 µM, […]",70.06%
Cc1cc2cc(CNC3CCN(S(C)(=O)=O)CC3)oc2cc1C,Percent Effect,"30.3 µM, […]",23.07%
Cc1cc2cc(CNC3CCN(CC(=O)N(C)C)CC3)oc2cc1C,Percent Effect,"30.3 µM, […]",25.29%
CN(C)S(=O)(=O)c1ccc(-c2nc(C#N)c(NC3CC3)o2)o1,Percent Effect,"30.3 µM, […]",20.5%
CN(C)S(=O)(=O)c1ccc(-c2nc(C#N)c(NC(C)(C)C)o2)o1.Cl,Percent Effect,"30.3 µM, […]",70.96%
CC(C)Nc1oc(-c2ccc(S(=O)(=O)N(C)C)o2)nc1C#N,Percent Effect,"30.3 µM, […]",16.53%
Cc1oc(-c2nc(C#N)c(NC3CC3)o2)cc1S(=O)(=O)N1CCCC1,Percent Effect,"30.3 µM, […]",1.943%
CN(C)S(=O)(=O)c1ccc(-c2nc(C#N)c(NC3CCCCC3)o2)o1,Percent Effect,"30.3 µM, […]",54.54%
CNc1oc(-c2ccc(S(=O)(=O)N(C)C)o2)nc1C#N,Percent Effect,"30.3 µM, […]",-4.203%
Cc1ccc(N2C[C@H](C(=O)N3CCOCC3)[C@@H]3CCO[C@@H]3C2)nn1,Percent Effect,"30.3 µM, […]",10.85%
O=C(O)C(F)(F)F.c1csc(CN2CCn3c(Cn4cncn4)cnc3C2)n1,Percent Effect,"30 µM, 30.03 µM",0.7173%
CC(C)(C)c1noc(CCCC(=O)N2CCCC(c3ccn[nH]3)C2)n1 (stereo not drawn),Percent Effect,"30.3 µM, […]",-44.28%
COc1cc(S(=O)(=O)N2CCCc3ccccc32)cc(C(=O)O)c1OC,Percent Effect,"30 µM, 30.03 µM",1.897%
Cc1c(C(=O)NCc2ccnc(OCC(F)(F)F)c2)cnn1C,Percent Effect,30 µM,34.3%
O=C(c1ccccn1)N1CCc2c(nc(N3CCCC3)[nH]c2=O)C1,Percent Effect,"30 µM, 30.03 µM",-2.348%
Cc1cnn(-c2cccc(N3CCCC3)n2)c1,Percent Effect,"30.3 µM, […]",88.75%
Cc1cnn(-c2cccc(N3CCN(c4cc(C)nc(C)n4)CC3)n2)c1,Percent Effect,"30.3 µM, […]",-8.114%
Cc1cnn(-c2cccc(N3CCCCC3)n2)c1,Percent Effect,"30.3 µM, […]",-15%
c1c(CN2CCOCC2)nc2n1CCN(CC1CC1)C2,Percent Effect,"30.3 µM, […]",2.759%
CCc1csc(C2CCCN(C(=O)c3ccco3)C2)n1 (stereo not drawn),Percent Effect,30 µM,-22.84%
Cc1cccc(NS(=O)(=O)c2cc(C(=O)O)oc2C)c1,Percent Effect,"30.3 µM, […]",8.685%
CC(C)(C)NC(=O)c1ccn(COc2c(Cl)cccc2Cl)n1,Percent Effect,"30.3 µM, […]",6.361%
CC(C)(C)NC(=O)c1ccn(COc2ccccc2Cl)n1,Percent Effect,"30.3 µM, […]",62.54%
COC(=O)c1ccn(COc2ccccc2Cl)n1,Percent Effect,"30.3 µM, […]",-5.219%
c1nc(N2CCOC(Cn3cncn3)C2)c2cc[nH]c2n1 (stereo not drawn),Percent Effect,30 µM,24.06%
